Sampled rows, rich in hits. Any-hit rate of the full collection: about 1.3%.
IL2 activator: qHTS of IL-2 Activators. IL-2 activation reporter assay, cell-based qHTS; stimulated with anti-CD3/CD4/CD28 beads; in transgenic mouse T cells. activation, % (series mostly up to about 46 µM). hit rate 0.065% among 360,000; in the data active means activation above about 50%; inconclusive means mostly about 30% to 49%; further: 0% is about no effect
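Using fluorescent plate cytometry, EGFP and DsRed are detected in transgenic mouse T cells stimulated 18 h at 37 degrees C with antibody-coated beads after 60 min compound pretreatment.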
Mito fusion act: qHTS Assay for Small Molecule Inhibitors of Mitochondrial Division or Activators of Mitochondrial Fusion; S. cerevisiae fusion-defective mutant growth rescue, CellTiterGlo 48 h; Potency, µM (highest dose often 46.1 µM), for inactives: at the top dose growth rescue (activation), actives largely listed as activators; hit rate 0.23% among 320,000; AID 485298, 2010; further: potency means the concentration at half of the fitted maximal effect; % of control where 0% means no effect; nearly all actives have a fitted effect of over 45% in size
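Read-out: ATP-based luminescence (CellTiterGlo, 10 min ambient) reporting growth of fusion-defective ts yeast after 48 hours at 37C on glycerol/ethanol YPEG medium in the presence of compound.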
TCR act: Activators of T cell receptors: qHTS campaign | AID 504894, 2011 | Potency, µM (highest dose often 9.22 µM), without a hit: at the highest dose activation of IL-2 secretion, usual class: activators | primary human leukocytes, anti-CD3, IL-2 HTRF, 48 h | 330,000 tested, under 10 active; further: % of control where 0% means no effect
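TCR engagement came from a-CD3 beads alone, with compounds added to primary human leukocytes for 48 hr. Secreted IL-2 bridged europium cryptate- and d2-labelled anti-IL-2 antibodies, giving FRET emission at 665nm after 320nm excitation.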
BRCA1 expr act: qHTS Assay to Identify Small Molecule Activators of BRCA1 Expression; Potency, µM (highest dose often 46.1 µM), for the others: at the top dose activation, actives largely listed as activators; hit rate 1.1% among 380,000; MCF7-BRCA1-FFLuc reporter, luminescence, 48 h; response scale: scaled: vehicle 0%, 10 µM genistein 100%; AID 624202, 2012; further: potency means the concentration at half of the fitted maximal effect; nearly all actives have a fitted effect of over 80% in size
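MCF7 cells carrying a BRCA1-firefly luciferase reporter (2000 cells/well, phenol-red free MEM) were attached for 2 h at 37 °C, then given compounds for 48 h. Luminescence was read 15 min after luciferase reagent; activity normalized to genistein (10 microM) and DMSO.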
PTHR1 agonist: qHTS for PTHR1 Agonists: Primary Screen; Parathyroid hormone/parathyroid hormone-related peptide receptor (Homo sapiens), Q03431; HEK293 GP2 PTHR1 cells, GloSensor cAMP luminescence, 1 h; Potency, µM (highest dose often 115 µM), for the others: at the top dose activation, most hits filed as activators; hit rate 0.075% among 410,000; AID 743266, 2014; further: potency means the concentration at half of the fitted maximal effect; nearly all actives have a fitted effect of over 55% in size
Target sequence (Q03431 whole entry, looked up): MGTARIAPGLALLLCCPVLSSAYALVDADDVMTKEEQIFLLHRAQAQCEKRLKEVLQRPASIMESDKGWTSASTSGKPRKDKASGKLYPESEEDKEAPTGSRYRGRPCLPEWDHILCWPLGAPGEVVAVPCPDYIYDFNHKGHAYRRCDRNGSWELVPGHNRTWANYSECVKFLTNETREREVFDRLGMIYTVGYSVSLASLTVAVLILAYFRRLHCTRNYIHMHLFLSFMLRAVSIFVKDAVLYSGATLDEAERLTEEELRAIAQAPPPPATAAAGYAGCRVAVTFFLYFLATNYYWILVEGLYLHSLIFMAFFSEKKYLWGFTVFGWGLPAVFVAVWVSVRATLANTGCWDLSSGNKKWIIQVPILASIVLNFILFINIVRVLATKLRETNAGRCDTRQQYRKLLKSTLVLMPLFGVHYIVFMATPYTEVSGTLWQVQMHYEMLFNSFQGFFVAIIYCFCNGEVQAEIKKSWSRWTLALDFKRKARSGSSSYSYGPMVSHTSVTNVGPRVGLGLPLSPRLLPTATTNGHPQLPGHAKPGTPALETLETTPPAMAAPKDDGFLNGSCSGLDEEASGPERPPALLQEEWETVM
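HEK-293-derived GP2 cells expressing PTHR1 and a GloSensor cAMP reporter, 3,000/well, plated overnight, given luciferin plus IBMX (each 0.5 mM as added) for 1 h at 37 °C, then compound for 1 h at 37 °C. Luminescence was read after 15 min at room temperature.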
BCR signal inh: qHTS Assay to Find Inhibitors of Chronic Active B-Cell Receptor Signaling; ABC-DLBCL IkBa-CBG/CBR reporter, luminescence ratio, 4 h; Potency, µM (doses to about 46.1 µM), for inactives: top-dose activity change, negative = inhibition, usual class: inhibitors; hit rate 0.05% among 340,000; AID 493014, 2011; active means well fitted inhibition curve with a large enough effect in the signal ratio, with a control signal flat, not every such curve was filed as active; inconclusive means small, poorly fitted or top-dose-only effect, or effect the other way, or a change in a side signal; the % refers to the signal ratio;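 further: potency means the concentration at half of the fitted maximal effect; plate controls were basal doxycycline-induced cells for no effect and cells given 10 µM MG132 for full effect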
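Cell line TMD8 (human ABC DLBCL), stably expressing tet-inducible CBG68-IkBa fusion and CBR; IMDM/0.5% FBS; cpd up to 46 uM; dox induction, 4 h, 37C/5% CO2; dual luminescence; green/red ratio; MG132 control.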
Active calls of the source: *; i = inactive; ? = inconclusive; nt = no result given; ! = not active in a repeat; [ ] = remark or other dose. Unless noted, the call rests on the fitted dose curve; in most records, active means well fitted curve in the direction sought with a large enough effect; inconclusive means small, poorly fitted or top-dose-only effect, or another doubt; inactive means no such curve, though single readings can be large; an effect the other way counts as inactive or inconclusive.

SMILES	IL2 activator	Mito fusion act	TCR act	BRCA1 expr act	PTHR1 agonist	BCR signal inh
COC(=O)c1ccccc1NC(=O)c1sc(Cl)nc1C	-2	0%	-2%	-33%	i	?
Cc1ccc(-n2ncc3c(NCCCc4ccccc4)ncnc32)cc1	nt	nt	nt	nt	3%	10%
COc1cc(C(=O)Nc2nc(-c3cccs3)cs2)cc(OC)c1OC	-2	14µM*	-3%	-52%	-25%[57.5 µM]	9%
COc1ccc(-c2cc3nc[nH]c(=O)c3s2)cc1	0	6%	-2%	6%	-12%	3%
O=C(NNC(=S)Nc1ccccc1Cl)c1ccccc1Cl	-3	2%	-3%	10µM*	i	-8%
O=C(COC(=O)c1cc(F)c(F)cc1Cl)NC1CCCCCC1	0	nt	nt	1%	-35%	nt
CCOc1ccc(Br)cc1C1C(C(=O)OC)=C(C)NC2=C1C(=O)c1ccccc12 (stereo not drawn)	nt	nt	nt	nt	-3%	nt
O=C(Cc1cccs1)Nc1nc2c(s1)CCCC2	1	15%	1%	4µM*	-44%[57.5 µM]	9%
CCCCCCCCCCCCCCCC(=O)NCCO	6	4.1µM*!	1%	5%	?	-13%
COC(=O)[C@@]12CCCCN1[C@H](c1ccc(-c3ccccc3)cc1)[C@H]1C(=O)N(C)C(=O)[C@H]12	-1	?	-1%	-15%	i	-8%
CCOc1ccc(-c2nnc(Nc3ccc(S(N)(=O)=O)cc3)c3ccccc23)cc1	nt	nt	nt	nt	i	nt
CCCCn1c(SCC(=O)Nc2cc(C)[nH]n2)nc2ccsc2c1=O	0	0%	0%	0%	-19%	-2%
c1ccc2oc(SCc3nc4ccccc4s3)nc2c1	0	-1%	5%	?	-9%[57.5 µM]	nt
O=c1c2ccccc2nc2ccc(NCc3cccs3)nn12	0	4%	5%	11µM*	-1%	?
Cc1ccc(NC(=O)c2ccco2)c([N+](=O)[O-])c1	0	5%	-2%	7.9µM*	-11%	?
CCN(CC)c1nc(C)nc2c1cnn2CCc1ccccc1	0	2%	-1%	8.9µM*	-18%[57.5 µM]	-15%
Cc1cccc(Cc2c(C)nc3nc(SCC(=O)NCc4ccc(F)cc4)nn3c2C)c1	nt	nt	nt	nt	-2%	nt
O=C(NCCSCc1ccco1)Nc1ccc(Cl)cc1	-1	-8%	9%	8.9µM*	-38%	nt
O=C(Cn1cnc2c(oc3ccccc32)c1=O)c1ccccc1	-3	-4%	nt	7.1µM*	-19%	?
COc1ccc(-c2n[nH]c(=S)n2-c2ccc(Br)cc2)cc1OC	0	-2%	0%	-1%	-15%	-3%
Nc1nc(Cl)nc2c1ncn2[C@@H]1O[C@H](COP(=O)(O)OP(=O)(O)OP(=O)(O)O)[C@@H](O)[C@H]1O	nt	-49%	nt	nt	nt	nt
C=CCn1c(SCC)nc2ccccc2c1=O	nt	nt	nt	2%	nt	nt
Cc1cc(Br)ccc1OCc1nnc(-c2ccccc2)o1	2	nt	3%	13µM*	-90%	nt
c1cncc(-c2noc(C34CC5CC(CC(C5)C3)C4)n2)c1	-2	-1%	-2%	13µM*	-4%	?
CC(C)(C)C(=O)O/N=C(\N)c1ccc(-c2csnn2)cc1	-1	-1%	3%	0%	-19%	?
SMILES	IL2 activator	Mito fusion act	TCR act	BRCA1 expr act	PTHR1 agonist	BCR signal inh
CN(Cc1ccccc1)C(=O)COC(=O)c1c[nH]c2ccccc12	-3	nt	nt	10µM*	-31%	nt
Cc1ccc2c(CC(=O)Nc3sccc3C(N)=O)coc2c1	3	11%	9%	1.3µM*	-31%	?
CC1(C)Cc2nc3sc4c(=O)[nH]cnc4c3cc2CS1	-1	12%	-2%	?	-21%	?
COc1ccc(-c2oc3c(c2C#CC(C)(C)O)C(OCCO)CC3)cc1 (stereo not drawn)	0	nt	nt	25%	-24%	nt
CSc1ccc2nnc(-c3ccc(C)cc3)n2n1	nt	nt	nt	0%	nt	nt
O=C(CN1CCCC1=O)NC1CCCc2c1cnn2-c1cc(F)cc(F)c1 (stereo not drawn)	1	1%	-7%	43%	-20%	0%
N#Cc1nc(-c2ccc(Cl)cc2)oc1NCCc1ccccn1	-1	2%	-28%	3.5µM*	i	?
O=C(CSc1nnc2ccccn12)N1CCc2ccccc21	1	-4%	4%	2.8µM*	-32%	-6%
O=C(NCC(c1ccco1)N1CCc2ccccc21)C(=O)Nc1ccccc1F (stereo not drawn)	-4	19%	6%	-72%	-5%	-5%
Cc1csc(Nc2ccc(Cl)cc2)n1	-1	-2%	nt	?	-29%	-3%
COc1ccc(OCCSc2nc(N)cc(N)n2)cc1	-1	16%	-4%	11µM*	-23%[57.5 µM]	?
COc1cc(/C=C2\OC(=O)c3c(OC)cccc32)ccc1O	0	1%	-5%	?	-14%	9.2µM*
COc1cc2ncnc(Nc3cccc(Cl)c3)c2cc1OC	nt	3.3µM*!	nt	-35%	nt	?
CN(CC(=O)N1CCCCCC1)S(=O)(=O)c1ccc(F)cc1	2	6%	-2%	10µM*	-5%	-1%
CC(C)C(=O)Nc1ccc(C(=O)c2ccccc2)cc1	0	16%	-1%[46.1 µM]	11µM*	-13%[57.5 µM]	-24%
NC(=O)c1sc2nc(-c3ccco3)ccc2c1N	-8	0%	8%	2.5µM*	i	?
O=C(COC(=O)c1cc2ccccc2oc1=O)Nc1ccc(F)cc1F	-3	3%	-6%	10µM*	-13%	?
CCSc1nc2ccccc2n1CC(=O)OC	-2	6%	7%	0%	i	2%
COC(=O)C1=C(C)N(c2cc(Cl)cc(Cl)c2)C(=O)C1	-2	-12%	3%	-24%	-27%[57.5 µM]	?
Cc1noc(C)c1C(=O)Nc1nc2ccccc2s1	0	8%	-9%	6.3µM*	-19%	?
O=C(Nc1cccc(C(=O)O)c1)/C(=C\c1ccc2c(c1)OCO2)NC(=O)c1ccc(Br)o1	2	15%	-2%	8.9µM*	i	5%
CCCCOc1ccc(-c2cn3ccccc3n2)cc1[N+](=O)[O-]	-3	?	11%[46.1 µM]	?	-22%	4%
